Compounds without any hit were thinned out: in the full panel of roughly 79,000, 15% have a hit. The source made the active and inactive calls. Rule as the data show it: active = growth inhibition above about 70%; inactive = the rest. Where a SMILES comes first, the peptide text is derived from it. The star is where a group is joined. Myristoyl = CCCCCCCCCCCCCC(=O)*
Experiments:
[1] = NCI Yeast Anticancer Drug Screen. Data for the rad50 strain (AID 155);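 also: 0% = growth of vehicle-only cultures of the same strain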; conditions: S. cerevisiae rad50 strain growth inhibition; at 50.0 µM; stronger effect = higher value
How it was run: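 DNA repair mutant yeast, compound exposure, growth read-out; inhibition is taken relative to vehicle.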

[2] = NCI Yeast Anticancer Drug Screen. Data for the mec2-1 strain (AID 157); conditions: S. cerevisiae mec2-1 strain, at 50.0 µM, stronger effect = higher value
How it was run: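 Test agents were screened against the mec2-1 yeast strain, with defined DNA repair or cell cycle alteration. Growth was scored as inhibition against vehicle-only controls.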

[3] = NCI Yeast Anticancer Drug Screen. Data for the sgs1 mgt1 strain (AID 161);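 also: 0% = growth of cultures given vehicle only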; conditions: S. cerevisiae sgs1 mgt1 strain, at 50.0 µM, stronger effect = higher value
How it was run: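 Read-out: growth inhibition vs vehicle controls. Cells: mutant yeast strain deficient in DNA damage repair.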

[4] = NCI Yeast Anticancer Drug Screen. Data for the cln2 rad14 strain (AID 165);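 also: 0% = growth equal to vehicle treated cultures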; conditions: S. cerevisiae cln2 rad14 strain, at 50.0 µM, stronger effect = higher value
How it was run: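 Growth of compound-exposed yeast (cln2 rad14 genotype) measured and expressed as inhibition relative to vehicle.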

[5] = NCI Yeast Anticancer Drug Screen. Data for the bub3 strain (AID 167); conditions: S. cerevisiae bub3 mutant strain, at 50.0 µM, stronger effect = higher value
How it was run: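 In this screen, a yeast mutant lacking normal mitotic checkpoint function is challenged with compound. Relative growth versus vehicle gives the inhibition value.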

[6] = NCI Yeast Anticancer Drug Screen. Data for the mlh1 rad18 strain (AID 175); conditions: S. cerevisiae mlh1 rad18 strain growth inhibition; at 50.0 µM; stronger effect = higher value
How it was run: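 In this whole-cell yeast screen, a strain with altered DNA damage repair is challenged with compound, and its growth is measured against matched vehicle-treated controls.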

Measured: growth inhibition

C=CCC(C(=O)O)c1ccccc1 (stereo not given)
inactive: [1] -11.2% | [2] -12.2% | [3] -5.2% | [4] -29.9% | [5] -14.6% | [6] 1.75%

CCCCN(CCCC)CCC(O)c1cc(-c2ccc(C(F)(F)F)cc2)nc(-c2ccc(C(F)(F)F)cc2)c1 (stereo not given)
inactive: [1] 24.3% | [2] -4.9% | [3] -37.6% | [4] -8.7% | [5] -55.6% | [6] -41.2%

NC(CSSCC(N)Cc1ccccc1)Cc1ccccc1 (stereo not given)
inactive: [1] -4.25% | [2] -9.45% | [3] -9.2% | [4] 14.8% | [5] -27.5% | [6] 25.9%

COc1cccc(CN2CCCN(Cc3cccc(OC)c3O)C2c2ccccc2)c1O
inactive: [1] 22.1% | [2] 3.2% | [3] 1.8% | [4] -6.45% | [5] 0.9% | [6] 12.4%

CC(=O)Nc1ccc(N=C/C=C/c2ccccc2)cc1
inactive: [1] -24.6% | [2] -56.5% | [3] 5.9% | [4] 2.05% | [5] -44.5% | [6] 2.05%

CCOC(=O)C(=Cc1ccc(Oc2ccccc2)cc1)C(=O)OCC
inactive: [1] 39.4% | [2] -6% | [3] 22.1% | [4] 24.8% | [5] 6.1% | [6] 7%

O=C(NNc1ccccc1)C1C2CC3OC(=O)C1C3C2 (stereo not given)
inactive: [1] 54% | [4] 52.4% | [6] 68.5%
active: [2] 82.1% | [3] 77.6% | [5] 79.8%

COc1ccc(OC)c2c1CCCC2
inactive: [1] -8.4% | [2] -5.95% | [3] -1.65% | [4] -7.35% | [5] 0.95% | [6] 7.1%

C(=N\c1oc(-c2ccccc2)c(-c2ccccc2)c1-c1ccccc1)/c1ccccc1
inactive: [1] 14.4% | [2] -5.15% | [3] -4.85% | [4] 14.3% | [5] 4.2% | [6] 6.2%

Cc1cc(N(CCC#N)CCC#N)ccc1/C=C(\N=[N+]=[N-])C(=O)NC(=O)COc1ccccc1
inactive: [1] 16.1% | [2] -19.8% | [3] 4.7% | [4] 11.9% | [5] -6.65% | [6] -9.05%

CCOP(=O)(OCC)OC1CC(n2cc(C)c(=O)n(C)c2=O)OC1CO[Si](C)(C)C(C)(C)C (stereo not given)
inactive: [1] 19.1% | [2] 1.5% | [3] 25.9% | [4] 17.6% | [5] 20.9% | [6] -12.7%

CCCCCCCCCCCCCCCCOc1ccc(OCCCCCCCCCCCCCCC)cc1
inactive: [1] 42.2% | [2] -8.2% | [3] 31.6% | [4] -24.7% | [5] 5.35% | [6] -1.1%

Cc1cc2c(=O)cc(-c3ccc(C(=O)O)cc3)oc2c(C(N)=O)c1C
inactive: [1] 4.15% | [2] 14.9% | [3] 23.6% | [4] 23.4% | [5] 11.2% | [6] 12.9%

O=c1n(CCO)nc2n1CCCN2
inactive: [1] 7.3% | [2] 10.9% | [3] 7.2% | [4] -15.8% | [5] 7.5% | [6] 5.6%

CN(/N=C/c1cccs1)c1ccc([N+](=O)[O-])cc1[N+](=O)[O-]
inactive: [1] -24.7% | [2] -25.5% | [3] 7.05% | [4] -9.35% | [5] -12.8% | [6] -10.8%

CCCCCCCCCC(C)(O)C(N)=O (stereo not given)
inactive: [1] 15.1% | [2] -6.15% | [3] 13.2% | [4] -21.6% | [5] -5.65% | [6] 9.65%

OC(c1ccccc1)C1(O)CCCCC1 (stereo not given)
inactive: [1] -10.8% | [2] -5.25% | [3] -1.7% | [4] -52.5% | [5] -17.1% | [6] 9.75%

O=C(CCCn1ccnc1[N+](=O)[O-])NCCn1cnc([N+](=O)[O-])c1
inactive: [1] 8.9% | [2] 29.6% | [3] 5.2% | [4] 5.75% | [5] -9.4% | [6] 61%

CCCCCC1CCC(OC(=O)NC)CC1 (stereo not given)
inactive: [1] 2% | [2] 9.85% | [3] -0.6% | [4] -19.9% | [5] 25.4% | [6] -6.95%

CCSc1ccc(N=[N+]([O-])c2ccc(SCC)c(Cl)c2)cc1Cl
inactive: [1] -5.6% | [2] 10.8% | [3] 1.65% | [4] -17.1% | [5] -4.6% | [6] 9.3%

COC1OC(COC(=O)Nc2ccccc2)C2OC12 (stereo not given)
inactive: [1] 8.45% | [2] 2.8% | [3] 24.6% | [4] -55.4% | [5] -10% | [6] 1.25%

CC(C)C(N)=O
inactive: [1] 5.1% | [2] -0.1% | [3] -7.15% | [4] -3% | [5] 12.1% | [6] -9.25%

COC(=O)N/N=C/c1cccc(C)n1
inactive: [1] -5.55% | [2] 2.05% | [3] -4.55% | [4] 0.7% | [5] -5.25% | [6] -11.6%

COC(=O)c1ccccc1CC1Cc2cc3c(cc2C1)CCC3
inactive: [1] 20.5% | [2] 7.1% | [3] -0.7% | [4] 12.9% | [5] 4.3% | [6] 5.45%

Cc1cc(C(=O)CSC(=S)SC(C)(C)C)ccc1Cl
inactive: [1] 9.3% | [2] -30.1% | [3] -5.85% | [4] 4.45% | [5] -17.9% | [6] -5.2%

O=c1[nH]c2cc(Br)c(Br)cc2c2ccc(Br)cc12
inactive: [1] 43% | [2] -3.8% | [3] 13.7% | [4] 1.3% | [5] 5.8% | [6] 5.15%

Nc1ccccc1CCO
inactive: [1] 14.5% | [2] -6.75% | [3] 30.9% | [4] 13.2% | [5] -5.8% | [6] 19.5%

O=C(C[n+]1ccccc1)c1ccccc1
inactive: [1] 1.75% | [2] -4.4% | [3] -2.4% | [4] -18.5% | [5] 9.45% | [6] 30.7%

CC(=O)Nc1ccc(/C=N\NC(=S)Nc2ccc(F)cc2)cc1
inactive: [1] -13.4% | [2] -12.7% | [3] -3.9% | [4] -53.1% | [5] 4.65% | [6] -18.8%

CCCCCCCCCCCCCC(=O)NCC(=O)NC(CO)C(=O)NC(CO)C(=O)NC(CCCCN)C(=O)NC(CO)C(=O)NC(CCCCN)C(=O)N1CCCC1C(=O)NC(CCCCN)C(=O)NC(CC(=O)O)C(N)=O (stereo not given) (Myristoyl-GSSKSKPKD-NH2; configuration not given here)
inactive: [1] 7.25% | [2] -2.55% | [3] -3.9% | [4] 6.1% | [5] 10.3% | [6] 14%

C[n+]1ccc(/C=C/c2ccc(O)c3ncccc23)c2cccc(O)c21
inactive: [1] 38.5% | [2] 41.8% | [3] 37.9% | [4] 7.75% | [5] 5.4% | [6] 44.9%

O=C(Nc1nccs1)Nc1ccc(Cl)cc1[N+](=O)[O-]
inactive: [1] 0.1% | [2] 33.6% | [3] 34.6% | [4] -6.95% | [5] 24.8% | [6] 34.4%

c1ccc(-c2ccc(-c3cc4ccccc4c4ccccc34)cc2)cc1
inactive: [1] -13.8% | [2] -15% | [3] -17.2% | [4] -5.8% | [5] -10.3% | [6] -9.2%

O=c1[nH]nc(NC2Nc3ccccc3N2)c2ccccc12
inactive: [1] 17.3% | [2] 15.1% | [3] 9.15% | [4] -19.2% | [5] 6.6% | [6] 13.4%

CC12CCC3C(CC=C4CC(O)CCC43C)C1CCC(=O)N2 (stereo not given)
inactive: [1] 5.2% | [2] -3.55% | [3] -10.2% | [4] 7.95% | [5] -10.2% | [6] -1%

Cc1c(C)n(COCCO)c2ncnc(N)c12
inactive: [1] -14.2% | [2] -37.1% | [3] -23.6% | [4] 13.8% | [5] -12.6% | [6] -39%

COc1ccc2nc(C3CCCCC3C(=O)O)cc(C)c2c1 (stereo not given)
inactive: [1] -9.2% | [2] -5.35% | [3] -5.8% | [4] -27.1% | [5] -4.3% | [6] -1.45%

O=C(CNC(=O)C(CO)NC(=O)OCc1ccccc1)OCc1ccccc1 (stereo not given)
inactive: [1] 12.4% | [2] 3% | [3] 9.35% | [4] 4.1% | [5] -0.1% | [6] 4.35%

CC[O-].CC[O-].COc1ccc(C(=O)[CH-]C(C)=O)cc1OC.COc1ccc(C(=O)[CH-]C(C)=O)cc1OC.[Ti+4]
inactive: [1] -17.4% | [2] 18.5% | [3] -2.7% | [4] 9.85% | [5] 29.9% | [6] -10.3%

CC(=O)Nc1ccc(F)cc1
inactive: [1] -38.3% | [2] -25.7% | [3] -5.3% | [4] 4% | [5] -19.5% | [6] -13.1%

— PubChem BioAssay (NCI)
